PubChem BioAssay AID1159580 (chemical genetic matrix, 2015)
Among all 5,500 compounds or so, about 2,000 (36%) were called active. Inconclusive results (about 18%) are left out. Rule as the data show it: active = normalized growth mostly below about 0.91 (no sharp cut-off); inconclusive = no clear call, values can overlap the other calls; inactive = mostly above about 0.92. Some of the results follow.

Assay: chemical genetic growth profiling, strain panel (AID 1159580);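 also: tested at 20 µM; growth read once vehicle control cultures reached saturation at 30 °C; 1 = growth at the plate median or of vehicle wells; lower values mean less growth of the strain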
Settings: growth OD
[1] = S. cerevisiae deletion strains, locus YAL013W, strain DEP1, active compounds read low
[2] = S. cerevisiae deletion strains, locus YGR078C, strain PAC10, active compounds read low
[3] = S. cerevisiae deletion strains, locus YJR075W, strain HOC1, active compounds read low
[4] = S. cerevisiae deletion strains, locus YNL128W, strain TEP1, active compounds read low

Measured: normalized growth

COC(=O)c1csc2c(C(F)(F)F)cc(N3CCN(S(=O)(=O)c4ccc(C)cc4)CC3)nc12
inactive: [1] 1.01 | S. cerevisiae deletion strains, locus YBR229C, strain ROT2, active compounds read low 1 | S. cerevisiae deletion strains, locus YDL101C, strain DUN1, active compounds read low 1 | S. cerevisiae deletion strains, locus YDR150W, strain NUM1, active compounds read low 1.05 | S. cerevisiae deletion strains, locus YEL061C, strain CIN8, active compounds read low 1.01 | [2] 1.02 | S. cerevisiae deletion strains, locus YHR030C, strain SLT2, active compounds read low 1.16 | S. cerevisiae deletion strains, locus YHR087W, strain rtc3, active compounds read low 1 | S. cerevisiae deletion strains, locus YJL187C, strain SWE1, active compounds read low 1 | S. cerevisiae deletion strains, locus YJR043C, strain POL32, active compounds read low 1.04 | [3] 0.999 | S. cerevisiae deletion strains, locus YKL190W, strain CNB1, active compounds read low 1.01 | S. cerevisiae deletion strains, locus YLR039C, strain RIC1, active compounds read low 1.01 | S. cerevisiae deletion strains, locus YLR058C, strain SHM2 (second series), active compounds read low 1.01 | S. cerevisiae deletion strains, locus YLR085C, strain ARP6, active compounds read low 1 | S. cerevisiae deletion strains, locus YLR262C, strain YPT6, active compounds read low 1.13 | S. cerevisiae deletion strains, locus YML094W, strain GIM5, active compounds read low 0.998 | S. cerevisiae deletion strains, locus YMR219W, strain ESC1, active compounds read low 0.995 | S. cerevisiae deletion strains, locus YMR263W, strain SAP30, active compounds read low 1.03 | [4] 1 | S. cerevisiae deletion strains, locus YNL298W, strain CLA4 (second series), active compounds read low 1.02 | S. cerevisiae deletion strains, locus YNL322C, strain KRE1, active compounds read low 1 | S. cerevisiae deletion strains, locus YNR030W, strain Alg12, active compounds read low 1.03 | S. cerevisiae deletion strains, locus YPL055C, strain LGE1, active compounds read low 0.993 | S. cerevisiae deletion strains, locus YPL241C, strain CIN2, active compounds read low 0.986 | S. cerevisiae deletion strains, locus YPR135W, strain CTF4, active compounds read low 1.11 | S. cerevisiae strains, strain wild type, active compounds read low 1.01

NCCNC(=O)c1ncsc1-c1cccc(F)c1
inactive: [1] 1.02 | S. cerevisiae deletion strains, locus YAL040C, strain CLN3, active compounds read low 0.986 | S. cerevisiae deletion strains, locus YCL061C, strain MRC1 (second series), active compounds read low 0.991 | S. cerevisiae deletion strains, locus YDR363W, strain ESC2, active compounds read low 1.02 | S. cerevisiae deletion strains, locus YER002W, strain NOP16, active compounds read low 1 | [2] 0.989 | [3] 1.01 | S. cerevisiae deletion strains, locus YMR307W, strain GAS1, active compounds read low 1 | [4] 0.99 | S. cerevisiae deletion strains, locus YNL153C, strain GIM3, active compounds read low 0.983 | S. cerevisiae deletion strains, locus YNL175C, strain NOP13, active compounds read low 0.984 | S. cerevisiae deletion strains, locus YNL197C, strain WHI3, active compounds read low 0.989 | S. cerevisiae deletion strains, locus YNL224C, strain SQS1, active compounds read low 0.996 | S. cerevisiae deletion strains, locus YOR083W, strain WHI5 (second series), active compounds read low 0.974
